# Laboratory results from publication PMC7862700, “An all-to-all approach to the identification of sequence-specific readers for epigenetic DNA modifications on cytosine”.
# Experiments:
# Assay in all cases: DAPPL (digital affinity profiling via proximity ligation, sequencing); 10 mM Tris-HCl pH 7.5, 50 mM NaCl, 1 mM DTT, 4% glycerol, room temperature, 30 min; GST-TFs on glutathione beads, 16-mer random dsDNA library, 0.1% formaldehyde crosslink after washing; high values mean tight binding
# FLI1 = target: T1, FLI1 (Homo sapiens, UniProt Q01543 1-452); conditions: protein: recombinant; tags: N-terminal GST; dsDNA, one strand shown
# T1 sequence: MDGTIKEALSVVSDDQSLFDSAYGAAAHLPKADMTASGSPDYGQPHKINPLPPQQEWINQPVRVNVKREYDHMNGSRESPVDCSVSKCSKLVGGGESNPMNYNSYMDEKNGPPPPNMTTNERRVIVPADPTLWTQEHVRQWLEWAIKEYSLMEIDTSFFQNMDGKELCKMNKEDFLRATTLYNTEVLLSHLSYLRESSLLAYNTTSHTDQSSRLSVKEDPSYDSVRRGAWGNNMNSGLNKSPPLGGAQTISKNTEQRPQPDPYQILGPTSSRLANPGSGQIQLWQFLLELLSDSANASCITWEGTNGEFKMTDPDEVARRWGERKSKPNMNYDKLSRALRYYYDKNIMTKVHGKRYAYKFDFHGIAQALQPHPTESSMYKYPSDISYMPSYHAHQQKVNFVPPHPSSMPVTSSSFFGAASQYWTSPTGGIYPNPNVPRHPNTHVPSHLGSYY
# Summary of the method: (§1)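 Sequencing on an Illumina NextSeq500 followed washing, crosslinking with 0.1% formaldehyde, proximity ligation (BsaI/T4 ligase, 1 h, 37 °C) and PCR amplification of pools that had been incubated for 30 min at room temperature with 200 nmole of a random double-stranded 16-mer DNA library in Tris/NaCl/DTT/glycerol buffer. Each pool held DNA-barcoded human transcription factors, expressed in yeast as GST fusions and captured on glutathione beads, plus a tag-only sample. Binding signal is a hexamer's read frequency for a factor divided by its frequency in the tag-only sample.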
# ELK1 = target: T2, ELK1 (Homo sapiens, UniProt P19419 1-428); conditions: protein: recombinant; tags: N-terminal GST; dsDNA, one strand shown
# T2 sequence: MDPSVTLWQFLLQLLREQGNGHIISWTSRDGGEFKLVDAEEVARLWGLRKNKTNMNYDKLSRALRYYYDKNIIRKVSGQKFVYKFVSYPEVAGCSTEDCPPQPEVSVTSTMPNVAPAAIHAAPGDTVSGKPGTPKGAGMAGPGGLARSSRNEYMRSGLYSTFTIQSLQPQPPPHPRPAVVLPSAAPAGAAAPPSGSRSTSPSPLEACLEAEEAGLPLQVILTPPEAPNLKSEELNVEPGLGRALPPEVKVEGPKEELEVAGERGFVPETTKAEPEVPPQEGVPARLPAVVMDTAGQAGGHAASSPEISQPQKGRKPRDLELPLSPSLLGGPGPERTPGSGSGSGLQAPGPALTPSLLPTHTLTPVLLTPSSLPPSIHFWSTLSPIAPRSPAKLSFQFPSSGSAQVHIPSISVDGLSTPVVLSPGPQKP
# Summary of the method: as §1
# GABPA = target: T3, GABPA (Homo sapiens, UniProt Q06546 1-454); conditions: protein: recombinant; tags: N-terminal GST; dsDNA, one strand shown
# T3 sequence: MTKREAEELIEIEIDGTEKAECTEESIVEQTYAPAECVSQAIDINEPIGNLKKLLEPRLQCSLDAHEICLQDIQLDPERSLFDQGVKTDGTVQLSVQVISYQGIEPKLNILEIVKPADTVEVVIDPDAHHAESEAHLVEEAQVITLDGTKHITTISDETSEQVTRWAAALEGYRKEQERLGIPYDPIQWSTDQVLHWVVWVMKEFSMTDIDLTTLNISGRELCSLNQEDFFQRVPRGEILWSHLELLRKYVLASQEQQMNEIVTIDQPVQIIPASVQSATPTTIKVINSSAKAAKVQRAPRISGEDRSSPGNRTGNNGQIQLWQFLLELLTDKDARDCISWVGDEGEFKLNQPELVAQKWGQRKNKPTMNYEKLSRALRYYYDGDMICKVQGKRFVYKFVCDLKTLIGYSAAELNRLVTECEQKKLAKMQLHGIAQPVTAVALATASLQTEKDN
# Summary of the method: as §1
# ERG = target: T4, ERG (Homo sapiens, UniProt P11308 1-479); conditions: protein: recombinant; tags: N-terminal GST; dsDNA, one strand shown
# T4 sequence: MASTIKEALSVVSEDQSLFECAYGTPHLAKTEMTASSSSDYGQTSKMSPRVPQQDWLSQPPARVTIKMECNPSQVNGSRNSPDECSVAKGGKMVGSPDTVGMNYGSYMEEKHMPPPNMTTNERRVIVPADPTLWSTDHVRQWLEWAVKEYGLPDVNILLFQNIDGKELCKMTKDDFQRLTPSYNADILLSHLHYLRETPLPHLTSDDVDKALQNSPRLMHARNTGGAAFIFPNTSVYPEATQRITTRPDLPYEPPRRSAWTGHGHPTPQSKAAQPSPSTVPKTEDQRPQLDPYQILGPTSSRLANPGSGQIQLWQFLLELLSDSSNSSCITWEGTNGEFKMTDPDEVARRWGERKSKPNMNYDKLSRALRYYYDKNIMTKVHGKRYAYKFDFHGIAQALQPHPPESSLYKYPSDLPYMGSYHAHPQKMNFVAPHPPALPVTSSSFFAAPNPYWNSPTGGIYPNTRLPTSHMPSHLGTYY
# Summary of the method: as §1
# ELF1 = ELF1 (Homo sapiens, UniProt P32519 1-619); conditions: protein: recombinant; tags: N-terminal GST; dsDNA, one strand shown
# Summary of the method: as §1
# EHF = target: T5, EHF (Homo sapiens, UniProt Q9NZC4 1-300); conditions: protein: recombinant; tags: N-terminal GST; dsDNA, one strand shown
# T5 sequence: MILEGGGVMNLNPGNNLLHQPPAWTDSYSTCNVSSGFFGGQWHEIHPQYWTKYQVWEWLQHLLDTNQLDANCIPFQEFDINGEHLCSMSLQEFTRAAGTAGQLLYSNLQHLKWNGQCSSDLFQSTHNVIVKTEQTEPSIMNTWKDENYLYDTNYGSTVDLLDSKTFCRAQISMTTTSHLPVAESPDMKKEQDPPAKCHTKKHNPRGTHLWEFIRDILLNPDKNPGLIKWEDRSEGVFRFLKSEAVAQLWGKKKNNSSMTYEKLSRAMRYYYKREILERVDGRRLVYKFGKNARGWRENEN
# Summary of the method: as §1
# SPI1 = SPI1 (Homo sapiens, UniProt P17947 1-270); conditions: protein: recombinant; tags: N-terminal GST; dsDNA, one strand shown
# Summary of the method: as §1
# SPIB = SPIB (Homo sapiens, UniProt Q01892 1-262); conditions: protein: recombinant; tags: N-terminal GST; dsDNA, one strand shown
# Summary of the method: as §1
# ELK3 = target: T6, ELK3 (Homo sapiens, UniProt P41970 1-407); conditions: protein: recombinant; tags: N-terminal GST; dsDNA, one strand shown
# T6 sequence: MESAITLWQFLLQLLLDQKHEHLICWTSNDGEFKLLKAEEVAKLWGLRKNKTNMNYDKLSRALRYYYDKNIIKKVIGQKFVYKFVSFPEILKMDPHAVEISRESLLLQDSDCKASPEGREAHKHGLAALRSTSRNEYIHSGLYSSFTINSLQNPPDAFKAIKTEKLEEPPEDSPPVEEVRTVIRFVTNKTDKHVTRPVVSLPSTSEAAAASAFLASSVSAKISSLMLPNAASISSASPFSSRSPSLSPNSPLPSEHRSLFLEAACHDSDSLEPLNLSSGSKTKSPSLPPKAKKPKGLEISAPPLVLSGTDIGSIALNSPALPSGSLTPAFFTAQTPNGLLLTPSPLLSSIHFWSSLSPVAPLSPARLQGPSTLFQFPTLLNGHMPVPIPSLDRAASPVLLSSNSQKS
# Summary of the method: as §1
# FEV = target: T7, FEV (Homo sapiens, UniProt Q99581 1-238); conditions: protein: recombinant; tags: N-terminal GST; dsDNA, one strand shown
# T7 sequence: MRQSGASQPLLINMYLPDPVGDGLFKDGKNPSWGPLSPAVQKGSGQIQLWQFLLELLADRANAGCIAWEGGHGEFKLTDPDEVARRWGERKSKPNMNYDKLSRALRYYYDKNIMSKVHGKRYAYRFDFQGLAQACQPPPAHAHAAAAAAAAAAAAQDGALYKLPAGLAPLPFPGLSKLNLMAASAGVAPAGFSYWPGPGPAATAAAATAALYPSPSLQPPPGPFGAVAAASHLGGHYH
# Summary of the method: as §1
# ETV5 = ETV5 (Homo sapiens, UniProt P41161 1-510); conditions: protein: recombinant; tags: N-terminal GST; dsDNA, one strand shown
# Summary of the method: as §1
# HSF1 = HSF1 (Homo sapiens, UniProt Q00613 1-529); conditions: protein: recombinant; tags: N-terminal GST; chain copies: 3; dsDNA, one strand shown
# Summary of the method: as §1
# SPIC = target: T8, SPIC (Homo sapiens, UniProt Q8N5J4 1-248); conditions: protein: recombinant; tags: N-terminal GST; dsDNA, one strand shown
# T8 sequence: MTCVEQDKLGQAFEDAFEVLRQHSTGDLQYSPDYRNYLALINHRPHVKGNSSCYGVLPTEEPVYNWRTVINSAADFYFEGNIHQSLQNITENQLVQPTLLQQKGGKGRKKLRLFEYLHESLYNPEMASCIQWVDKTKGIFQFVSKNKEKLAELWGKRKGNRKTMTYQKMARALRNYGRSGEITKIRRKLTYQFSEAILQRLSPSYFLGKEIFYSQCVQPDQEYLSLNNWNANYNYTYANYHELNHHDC
# Summary of the method: as §1
# ELF4 = ELF4 (Homo sapiens, UniProt Q99607 1-663); conditions: protein: recombinant; tags: N-terminal GST; dsDNA, one strand shown
# Summary of the method: as §1
# ELK4 = target: T9, ELK4 (Homo sapiens, UniProt P28324-2 1-405); conditions: protein: recombinant; tags: N-terminal GST; dsDNA, one strand shown
# T9 sequence: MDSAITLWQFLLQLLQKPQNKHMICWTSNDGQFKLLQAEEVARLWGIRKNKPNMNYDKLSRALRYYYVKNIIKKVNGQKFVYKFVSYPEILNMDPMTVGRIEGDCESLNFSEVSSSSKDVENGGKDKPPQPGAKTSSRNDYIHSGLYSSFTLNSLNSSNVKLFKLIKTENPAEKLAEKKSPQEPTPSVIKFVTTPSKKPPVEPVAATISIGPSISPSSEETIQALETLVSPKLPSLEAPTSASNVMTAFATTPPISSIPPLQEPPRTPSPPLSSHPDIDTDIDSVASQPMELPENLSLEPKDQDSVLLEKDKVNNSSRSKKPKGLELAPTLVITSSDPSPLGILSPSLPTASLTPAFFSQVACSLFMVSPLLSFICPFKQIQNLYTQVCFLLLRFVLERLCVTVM
# Summary of the method: as §1
# ETV2 = target: T10, ETV2 (Homo sapiens, UniProt O00321 1-342); conditions: protein: recombinant; tags: N-terminal GST; dsDNA, one strand shown
# T10 sequence: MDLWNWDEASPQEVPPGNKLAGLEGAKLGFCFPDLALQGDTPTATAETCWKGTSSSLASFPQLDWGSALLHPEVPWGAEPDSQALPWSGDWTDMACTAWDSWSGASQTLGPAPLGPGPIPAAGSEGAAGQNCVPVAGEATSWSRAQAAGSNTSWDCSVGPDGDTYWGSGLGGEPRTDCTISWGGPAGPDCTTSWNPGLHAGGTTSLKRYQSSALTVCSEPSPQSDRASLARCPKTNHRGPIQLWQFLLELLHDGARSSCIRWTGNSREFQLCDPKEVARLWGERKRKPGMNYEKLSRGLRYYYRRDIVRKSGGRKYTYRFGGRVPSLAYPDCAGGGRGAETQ
# Summary of the method: as §1
# ELF3 = target: T11, ELF3 (Homo sapiens, UniProt P78545 1-371); conditions: protein: recombinant; tags: N-terminal GST; dsDNA, one strand shown
# T11 sequence: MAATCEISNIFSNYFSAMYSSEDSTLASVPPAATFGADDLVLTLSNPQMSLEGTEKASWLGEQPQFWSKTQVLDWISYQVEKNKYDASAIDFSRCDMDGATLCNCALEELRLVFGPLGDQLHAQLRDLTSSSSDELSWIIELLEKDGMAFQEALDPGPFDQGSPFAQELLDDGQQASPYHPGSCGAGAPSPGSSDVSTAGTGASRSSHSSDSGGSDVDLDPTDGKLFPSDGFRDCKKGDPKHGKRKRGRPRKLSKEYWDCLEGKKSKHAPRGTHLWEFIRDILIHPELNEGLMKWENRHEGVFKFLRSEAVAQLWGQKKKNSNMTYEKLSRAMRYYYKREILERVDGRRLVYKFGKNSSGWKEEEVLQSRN
# Summary of the method: as §1
# CRX = CRX (Homo sapiens, UniProt O43186 1-299); conditions: protein: recombinant; tags: N-terminal GST; dsDNA, one strand shown
# Summary of the method: as §1
# ETV1 = ETV1 (Homo sapiens, UniProt P50549 1-477); conditions: protein: recombinant; tags: N-terminal GST; dsDNA, one strand shown
# Summary of the method: as §1
# Chain of ETV5 (P41161 whole entry): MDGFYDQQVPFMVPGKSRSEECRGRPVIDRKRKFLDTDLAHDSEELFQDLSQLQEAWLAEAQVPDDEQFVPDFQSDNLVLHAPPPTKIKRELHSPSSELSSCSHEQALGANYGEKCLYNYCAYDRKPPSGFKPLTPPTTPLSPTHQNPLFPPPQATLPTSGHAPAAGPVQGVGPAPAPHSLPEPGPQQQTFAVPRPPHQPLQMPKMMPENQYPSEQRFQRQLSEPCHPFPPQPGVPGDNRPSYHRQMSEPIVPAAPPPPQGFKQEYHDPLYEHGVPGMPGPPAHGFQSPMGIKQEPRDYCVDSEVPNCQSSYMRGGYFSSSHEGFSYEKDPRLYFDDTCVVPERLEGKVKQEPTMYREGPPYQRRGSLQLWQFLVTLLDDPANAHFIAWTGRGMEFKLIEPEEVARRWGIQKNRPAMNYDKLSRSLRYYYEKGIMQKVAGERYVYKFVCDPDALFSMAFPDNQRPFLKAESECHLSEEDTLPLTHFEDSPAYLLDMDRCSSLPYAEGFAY
# Chain of ELF4 (Q99607 whole entry): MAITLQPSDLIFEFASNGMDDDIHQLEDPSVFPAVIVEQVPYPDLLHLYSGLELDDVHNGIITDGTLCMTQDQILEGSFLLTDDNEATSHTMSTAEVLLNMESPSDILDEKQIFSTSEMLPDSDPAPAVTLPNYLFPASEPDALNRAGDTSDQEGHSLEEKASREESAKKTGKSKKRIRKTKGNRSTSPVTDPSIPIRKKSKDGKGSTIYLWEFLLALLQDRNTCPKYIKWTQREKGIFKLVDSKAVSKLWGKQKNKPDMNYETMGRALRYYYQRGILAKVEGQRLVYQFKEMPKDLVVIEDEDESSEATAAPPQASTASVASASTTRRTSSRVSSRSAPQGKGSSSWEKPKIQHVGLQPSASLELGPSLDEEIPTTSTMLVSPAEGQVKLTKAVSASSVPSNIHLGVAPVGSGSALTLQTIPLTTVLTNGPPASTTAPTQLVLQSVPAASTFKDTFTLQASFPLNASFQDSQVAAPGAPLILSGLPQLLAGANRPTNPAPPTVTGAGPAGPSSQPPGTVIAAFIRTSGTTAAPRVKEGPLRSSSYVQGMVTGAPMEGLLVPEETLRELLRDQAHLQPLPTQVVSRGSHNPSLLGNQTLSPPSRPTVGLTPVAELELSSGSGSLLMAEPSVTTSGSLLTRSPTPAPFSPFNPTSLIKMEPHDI
# Chain of SPIB (Q01892 whole entry): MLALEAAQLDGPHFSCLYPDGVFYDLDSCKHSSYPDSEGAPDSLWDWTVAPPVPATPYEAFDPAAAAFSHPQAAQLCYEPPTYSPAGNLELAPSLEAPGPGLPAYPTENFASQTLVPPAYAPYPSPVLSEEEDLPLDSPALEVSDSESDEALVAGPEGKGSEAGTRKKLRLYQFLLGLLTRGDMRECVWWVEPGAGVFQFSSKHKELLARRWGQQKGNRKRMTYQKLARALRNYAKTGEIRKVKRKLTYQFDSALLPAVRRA
# Chain of ELF1 (P32519 whole entry): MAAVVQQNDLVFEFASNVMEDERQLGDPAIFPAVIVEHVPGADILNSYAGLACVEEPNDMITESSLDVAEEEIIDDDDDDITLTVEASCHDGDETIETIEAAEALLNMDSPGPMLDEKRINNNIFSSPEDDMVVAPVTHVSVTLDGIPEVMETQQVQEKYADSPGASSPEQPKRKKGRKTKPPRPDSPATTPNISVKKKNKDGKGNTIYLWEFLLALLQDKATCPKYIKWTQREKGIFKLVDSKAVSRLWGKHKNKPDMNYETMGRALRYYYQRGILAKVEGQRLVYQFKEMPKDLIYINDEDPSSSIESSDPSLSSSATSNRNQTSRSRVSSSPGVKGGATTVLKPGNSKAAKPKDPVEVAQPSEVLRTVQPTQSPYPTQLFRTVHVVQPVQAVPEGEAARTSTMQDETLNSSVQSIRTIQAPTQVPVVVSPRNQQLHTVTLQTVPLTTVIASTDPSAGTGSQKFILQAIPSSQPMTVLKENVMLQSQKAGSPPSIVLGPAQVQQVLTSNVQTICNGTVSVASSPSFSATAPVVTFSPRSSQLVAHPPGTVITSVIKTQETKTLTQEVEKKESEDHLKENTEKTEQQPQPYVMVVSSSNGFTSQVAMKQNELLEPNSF
# Chain of ETV1 (P50549 whole entry): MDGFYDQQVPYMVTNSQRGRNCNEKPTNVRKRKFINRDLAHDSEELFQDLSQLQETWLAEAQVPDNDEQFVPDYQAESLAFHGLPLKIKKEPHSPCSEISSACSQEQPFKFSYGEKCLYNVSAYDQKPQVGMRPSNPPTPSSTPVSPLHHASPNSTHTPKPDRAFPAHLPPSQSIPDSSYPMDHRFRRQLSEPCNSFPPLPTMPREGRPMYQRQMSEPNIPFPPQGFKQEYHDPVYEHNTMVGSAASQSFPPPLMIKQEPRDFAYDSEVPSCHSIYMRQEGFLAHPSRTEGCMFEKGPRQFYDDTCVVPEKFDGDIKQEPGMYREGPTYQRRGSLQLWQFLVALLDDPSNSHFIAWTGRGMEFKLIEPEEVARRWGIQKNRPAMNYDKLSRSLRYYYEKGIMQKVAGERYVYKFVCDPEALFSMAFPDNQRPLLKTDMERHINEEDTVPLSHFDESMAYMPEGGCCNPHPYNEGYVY
# Chain of CRX (O43186 whole entry): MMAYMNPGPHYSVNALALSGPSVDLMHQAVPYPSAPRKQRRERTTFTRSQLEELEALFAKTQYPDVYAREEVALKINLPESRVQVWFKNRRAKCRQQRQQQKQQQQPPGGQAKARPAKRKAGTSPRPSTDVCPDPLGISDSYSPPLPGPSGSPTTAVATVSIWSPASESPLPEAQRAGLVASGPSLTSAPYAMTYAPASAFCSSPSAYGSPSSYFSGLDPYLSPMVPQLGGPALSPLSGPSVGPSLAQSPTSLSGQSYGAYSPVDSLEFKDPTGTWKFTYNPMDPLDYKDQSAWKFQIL
# Chain of HSF1 (Q00613 whole entry): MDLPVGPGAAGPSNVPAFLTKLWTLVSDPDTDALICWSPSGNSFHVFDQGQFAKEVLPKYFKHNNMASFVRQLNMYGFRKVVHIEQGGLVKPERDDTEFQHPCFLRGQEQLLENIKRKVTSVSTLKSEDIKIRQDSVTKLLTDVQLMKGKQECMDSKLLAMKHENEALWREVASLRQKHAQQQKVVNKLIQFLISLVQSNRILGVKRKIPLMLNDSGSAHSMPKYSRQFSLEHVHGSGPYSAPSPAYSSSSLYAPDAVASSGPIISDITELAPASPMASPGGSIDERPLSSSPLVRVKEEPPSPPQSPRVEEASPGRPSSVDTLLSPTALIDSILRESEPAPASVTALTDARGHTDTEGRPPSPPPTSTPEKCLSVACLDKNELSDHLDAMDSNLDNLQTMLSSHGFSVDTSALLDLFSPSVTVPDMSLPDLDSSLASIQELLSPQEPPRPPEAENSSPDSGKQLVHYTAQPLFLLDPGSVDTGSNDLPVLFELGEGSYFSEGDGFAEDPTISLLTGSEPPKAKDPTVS
sequence,measurement,setting,value
TCTTAG,binding signal,FLI1,"1.22 fold enrichment (6-mer frequency, TF over GST control)"
same,binding signal,ELK1,"1.21 fold enrichment (6-mer frequency, TF over GST control)"
same,binding signal,GABPA,"1.22 fold enrichment (6-mer frequency, TF over GST control)"
same,binding signal,ERG,"1.15 fold enrichment (6-mer frequency, TF over GST control)"
same,binding signal,ELF1,"1.25 fold enrichment (6-mer frequency, TF over GST control)"
same,binding signal,EHF,"1.21 fold enrichment (6-mer frequency, TF over GST control)"
same,binding signal,SPI1,"1.13 fold enrichment (6-mer frequency, TF over GST control)"
same,binding signal,SPIB,"1.09 fold enrichment (6-mer frequency, TF over GST control)"
same,binding signal,ELK3,"1.11 fold enrichment (6-mer frequency, TF over GST control)"
same,binding signal,FEV,"1.16 fold enrichment (6-mer frequency, TF over GST control)"
same,binding signal,ETV5,"1.21 fold enrichment (6-mer frequency, TF over GST control)"
same,binding signal,HSF1,"1.5 fold enrichment (6-mer frequency, TF over GST control)"
same,binding signal,SPIC,"1.36 fold enrichment (6-mer frequency, TF over GST control)"
same,binding signal,ELF4,"1.3 fold enrichment (6-mer frequency, TF over GST control)"
same,binding signal,ELK4,"1.21 fold enrichment (6-mer frequency, TF over GST control)"
same,binding signal,ETV2,"1.26 fold enrichment (6-mer frequency, TF over GST control)"
same,binding signal,ELF3,"1.29 fold enrichment (6-mer frequency, TF over GST control)"
same,binding signal,CRX,"1.86 fold enrichment (6-mer frequency, TF over GST control)"
same,binding signal,ETV1,"1.25 fold enrichment (6-mer frequency, TF over GST control)"
